40 compounds from ChEMBL document CHEMBL3988442, “University of Dundee, Small-Polar-MMV Screening Library” (2021) can be followed below.

“And” between values parts separate entries of the source, which are not always exact repeats. Equal values may be shown once.

For one assay, the target named is T1, Proteasome subunit beta (Trypanosoma cruzi) (UniProt O96673).
T1 sequence (whole entry): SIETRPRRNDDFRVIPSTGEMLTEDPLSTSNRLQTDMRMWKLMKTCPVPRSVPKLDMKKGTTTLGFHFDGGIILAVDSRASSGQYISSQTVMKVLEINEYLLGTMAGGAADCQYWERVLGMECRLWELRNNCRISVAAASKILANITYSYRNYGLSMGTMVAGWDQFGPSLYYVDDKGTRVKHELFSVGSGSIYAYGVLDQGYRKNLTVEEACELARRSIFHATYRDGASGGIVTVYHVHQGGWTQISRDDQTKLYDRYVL
Briefly: Trypanosoma cruzi proteasome chymotrypsin-like activity (TcProtChymo) assay. The assay is classed as functional. Details: scale not given: in the data most compounds retested in dose-response had high values. The following applies: 9.37 µM.
As to `O=S(=O)(NCCN1CCCCC1Cn1cncn1)c1ccccc1` (stereo not drawn), the Percent Effect was -5.61%. Still for that read-out and setting: to `Cc1cccc(N2CC[C@@H]3CN(Cc4csc(C)n4)CCO[C@@H]3C2)n1` belongs 7.15%.

On to `CCc1nc(C2CCCN2C(=O)C2=COCC2)no1` (stereo not drawn), for which the Percent Effect is -2.46%. Regarding `O=C(NCCOc1ccc2c(c1)OCO2)N1CCC1`, the Percent Effect came out at 19.1%. Regarding `COCCN1C(=O)CCC12CCN(C(=O)NC(C)C)CC2`, the Percent Effect is -2.66%. On the same count and under the same terms, to `O=C1CN(Cc2ccc(-c3ccccc3C(=O)O)cc2)CCN1` belongs 14.1%; to `CC(C)c1cc(C(=O)NCCN2CCCS2(=O)=O)n[nH]1`, 18%; to `Cc1cnc(CN2CCCC(c3cc(C(F)(F)F)[nH]n3)C2)cn1` (stereo not drawn), 2.97%. Same read-out and setting: to `COCCOc1cccc(C(=O)N2CCCC(n3cccn3)C2)c1` (stereo not drawn) belongs 2.28%; to `Cc1cc(CN(C)C(=O)NCC(C)N2CCc3ccccc32)no1` (stereo not drawn), -2.46%; to `CCn1cnnc1CNC(=O)N1CCOCC1`, 2.97%. Same read-out and setting: to `Cn1nc2c(cc1=O)CN(Cc1nnc(C3CC3)o1)CC2` belongs 6.91%. With `CCc1cc(C(=O)N2CCC(Nc3ccc(C)nn3)CC2)sc1C`, the Percent Effect was found to be 2.8%. On the same count and under the same terms, next, `CC(=O)N1CCCN(CC(C)(O)c2cccc(C(F)(F)F)c2)CC1` (stereo not drawn): 3.51%; `CC(C)c1ncncc1C(=O)NCCN1CCCS1(=O)=O`: 3.5%. For the compound `Cn1cc(-c2nc(CN3CCc4c(ncn4C4CC4)C3)cs2)cn1`, the Percent Effect stood at 3.33%. The same measure, in the same setting: to `CC(C)n1ccnc1C1CCN(C(=O)c2cc[nH]n2)CC1` belongs 13.2%. On the same count and under the same terms, next, `O=C(C1CCOC1)N1CC[C@@H](O)[C@@H]1Cc1ccccc1` (stereo partly drawn): 6.09%; `O=C(c1cccnc1)N1CCn2nnc(COc3cccnc3)c2C1`: 14%. Same read-out and setting: next, `O=C(CSc1ccc(F)c(F)c1)NS(=O)(=O)c1ccc2c(c1)OCCO2`: 3.16%; `O=C(C1CCOCC1)N1CC[C@H]2C[C@@H](c3ccncn3)O[C@@H]2C1`: 13.7%. For the compound `Cc1ccc(OCC(=O)NS(=O)(=O)c2c(C)noc2C)cc1C`, the Percent Effect came to 0.0853%. Take `CCn1nc2c(cc1=O)CN(CC(=O)Nc1nc(C)c(C)s1)CC2`: the Percent Effect amounted to 13.3%. Still for that read-out and setting: to `COCCN1CCCN(C(=O)NC(C)Cn2cccn2)CC1` (stereo not drawn) belongs 10.9%.

Turning to `CC(Nc1cccc(CN2CCOC2=O)c1)C(=O)N1CCNC1=O` (stereo not drawn), the Percent Effect was determined as 2.3%. The same measure, in the same setting: next, `CCn1ccnc1CN1CCCN(C(=O)c2cccc(C#N)c2)CC1`: 0.939%. Same read-out and setting: next, `CN(C)CCN1CCCC12CCN(C(=O)c1cccn1C)CC2`: 0.618%; `O=C(CN1CCCC(c2ccc(C(=O)O)cc2)C1)NC1CC1` (stereo not drawn): 1.2%. The same measure, in the same setting: next, `CN(Cc1noc(C2CC2)n1)C1CCN(Cc2nnc(C3CC3)o2)C1` (stereo not drawn): 17.4%; `Cc1occc1C(=O)N1CCC2(CCC(C(=O)NCC3CC3)O2)CC1` (stereo not drawn): 13%. Take `O=C1C(NCc2nnc3n2CCCC3)CCN1c1ccccc1` (stereo not drawn): the Percent Effect was -2.99%. Still for that read-out and setting: next, `Cc1nccn1-c1cccc(C2CCCN(C(=O)c3cc[nH]n3)C2)n1` (stereo not drawn): 17.9%; `Cc1ccc(CN2CCC(c3nnc(CN4CCCCC4)n3C)CC2)o1`: 5.99%; `Cc1c(F)cc(C(=O)O)cc1S(=O)(=O)Nc1cccc(C(F)F)c1`: 6.23%. On the same count and under the same terms, to `Cc1noc(C(C)C)c1C(=O)NCCCOC(C)C` belongs 6.67%.

Another assay has as its system N/A. Briefly: Trypanosoma cruzi proteasome luciferase counter-screen. The assay is classed as functional. Details: scale not given: direction of the effect not stated beside the values. Conditions: 9.37 µM.
For `Fc1cnc(N2CCOC3(CCN(Cc4ccsc4)CC3)C2)nc1`, the Percent Effect is 5.37% and 9.17%. The same measure, in the same setting: to `Cc1[nH]/c(=N\C(=O)c2csc(NCC(C)C)n2)sc1C` belongs 53.4% and 61%; to `COc1ccccc1OC1CCN(Cc2cnc(N(C)C)nc2)CC1`, 13.7% and 17.2%.

The species entered for a further assay is Homo sapiens. Briefly: To identify inhibition of the IFN signalling (Jak-Stat) pathway via expression of an eGFP reporter gene under the control of an IFN-stimulated response element (ISRE) containing MxA promoter. The assay is classed as functional. Details: scale not given: direction of the effect not stated beside the values. Conditions: 30 µM.
Turning to `O=S(=O)(NCCN1CCCCC1Cn1cncn1)c1ccccc1` (stereo not drawn), the Percent Effect is -18.3%. The same measure, in the same setting: to `Cc1cccc(N2CC[C@@H]3CN(Cc4csc(C)n4)CCO[C@@H]3C2)n1` belongs -15.6%; to `CCc1nc(C2CCCN2C(=O)C2=COCC2)no1` (stereo not drawn), 12.2%.

`O=C(NCCOc1ccc2c(c1)OCO2)N1CCC1`: the Percent Effect was -11.1%. On the same count and under the same terms, next, `COCCN1C(=O)CCC12CCN(C(=O)NC(C)C)CC2`: 19.9%. On the same count and under the same terms, to `O=C1CN(Cc2ccc(-c3ccccc3C(=O)O)cc2)CCN1` belongs 27.5%; to `CC(C)c1cc(C(=O)NCCN2CCCS2(=O)=O)n[nH]1`, -1.8%; to `Cc1cnc(CN2CCCC(c3cc(C(F)(F)F)[nH]n3)C2)cn1` (stereo not drawn), 10.5%.

Take `COCCOc1cccc(C(=O)N2CCCC(n3cccn3)C2)c1` (stereo not drawn): the Percent Effect turned out to be 7.63%. As to `Cc1cc(CN(C)C(=O)NCC(C)N2CCc3ccccc32)no1` (stereo not drawn), the Percent Effect is -9.63%. Regarding `CCn1cnnc1CNC(=O)N1CCOCC1`, the Percent Effect is -3.83%. For the compound `Cn1nc2c(cc1=O)CN(Cc1nnc(C3CC3)o1)CC2`, the Percent Effect was 36.5%. On the same count and under the same terms, to `Fc1cnc(N2CCOC3(CCN(Cc4ccsc4)CC3)C2)nc1` belongs 4.01%; to `OCC1CCCCN1c1ccc(-c2nc(-c3ccccc3F)no2)cn1` (stereo not drawn), 1.31%. Same read-out and setting: to `CCc1cc(C(=O)N2CCC(Nc3ccc(C)nn3)CC2)sc1C` belongs 4.58%; to `CC(=O)N1CCCN(CC(C)(O)c2cccc(C(F)(F)F)c2)CC1` (stereo not drawn), -6.46%; to `CC(C)c1ncncc1C(=O)NCCN1CCCS1(=O)=O`, 1.77%.

Consider `Cn1cc(-c2nc(CN3CCc4c(ncn4C4CC4)C3)cs2)cn1`, for which the Percent Effect was 8.83%. The same measure, in the same setting: next, `CC(C)n1ccnc1C1CCN(C(=O)c2cc[nH]n2)CC1`: 31.6%; `O=C(C1CCOC1)N1CC[C@@H](O)[C@@H]1Cc1ccccc1` (stereo partly drawn): -3.1%; `O=C(c1cccnc1)N1CCn2nnc(COc3cccnc3)c2C1`: -1.63%. Take `Cc1[nH]/c(=N\C(=O)c2csc(NC3CC3)n2)sc1C`: the Percent Effect was 10.7%. Still for that read-out and setting: next, `O=C(CSc1ccc(F)c(F)c1)NS(=O)(=O)c1ccc2c(c1)OCCO2`: 12.6%. The same measure, in the same setting: to `O=C(C1CCOCC1)N1CC[C@H]2C[C@@H](c3ccncn3)O[C@@H]2C1` belongs -13.3%.

Turning to `Cc1ccc(OCC(=O)NS(=O)(=O)c2c(C)noc2C)cc1C`, the Percent Effect amounted to 17.7%. Turning to `CCn1nc2c(cc1=O)CN(CC(=O)Nc1nc(C)c(C)s1)CC2`, the Percent Effect is 14.5%. Same read-out and setting: next, `Cc1[nH]/c(=N\C(=O)c2csc(NCC(C)C)n2)sc1C`: 20.5%.

With `COCCN1CCCN(C(=O)NC(C)Cn2cccn2)CC1` (stereo not drawn), the Percent Effect was determined as 14.4%. The same measure, in the same setting: to `CC(Nc1cccc(CN2CCOC2=O)c1)C(=O)N1CCNC1=O` (stereo not drawn) belongs 28.2%; to `CCn1ccnc1CN1CCCN(C(=O)c2cccc(C#N)c2)CC1`, 9.49%; to `CN(C)CCN1CCCC12CCN(C(=O)c1cccn1C)CC2`, -20.1%. As to `O=C(CN1CCCC(c2ccc(C(=O)O)cc2)C1)NC1CC1` (stereo not drawn), the Percent Effect is -14.3%. `CN(Cc1noc(C2CC2)n1)C1CCN(Cc2nnc(C3CC3)o2)C1` (stereo not drawn): the Percent Effect was found to be 20.4%.

With `Cc1occc1C(=O)N1CCC2(CCC(C(=O)NCC3CC3)O2)CC1` (stereo not drawn), the Percent Effect turned out to be 6.84%. Same read-out and setting: to `O=C1C(NCc2nnc3n2CCCC3)CCN1c1ccccc1` (stereo not drawn) belongs 18.5%. Still for that read-out and setting: to `COc1ccccc1OC1CCN(Cc2cnc(N(C)C)nc2)CC1` belongs 1.97%; to `Cc1nccn1-c1cccc(C2CCCN(C(=O)c3cc[nH]n3)C2)n1` (stereo not drawn), 32.9%. Still for that read-out and setting: next, `Cc1ccc(CN2CCC(c3nnc(CN4CCCCC4)n3C)CC2)o1`: 1.11%. Turning to `Cc1c(F)cc(C(=O)O)cc1S(=O)(=O)Nc1cccc(C(F)F)c1`, the Percent Effect is 11.6%. On the same count and under the same terms, to `Cc1noc(C(C)C)c1C(=O)NCCCOC(C)C` belongs -3.84%.
